A number with no mark means an inactive call. Records with an inconclusive call do not appear. Activity calls are given as the source filed them. Unless noted, calls come from the whole dose curve; as a rule, active = well fitted curve in the direction sought with a large enough effect; inconclusive = small, poorly fitted or top-dose-only effect, or another doubt; inactive = no such curve, though single readings can be large; an effect the other way counts as inactive or inconclusive.

Test [1] can be described thus: qHTS assay for measurement of the activity of small molecule inhibitors on Zika virus induced Caspase-3 activity in human iPSC derived neural progenitor cells (hNPCs) (AID 1224857). Note: nearly all actives have a fitted effect of over 65% in size. In a few lines:
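Values are percent inhibition of virus-induced caspase-3/7 signal, scaled between uninfected cells and ZIKV-infected cells. Infection used 2 FFU/cell for 6 h after 1 h compound exposure.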
(Quantitative high-throughput screening tests each substance at several concentrations.)

A short description of test [2]: qHTS assay for measurement of the activity of small molecule inhibitors on Zika virus induced Caspase-3 activity in human astrocytoma cells (AID 1224859). In a few lines:
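Compound added 1 h pre-infection; ZIKV 2 FFU/cell on SNB-19 cells, 6 h, 37 C/5% CO2. Caspase-Glo 3/7 luminescence; values as % inhibition of ZIKV-induced caspase activity.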

The target in test [3] is Atrial natriuretic peptide receptor 1 (Homo sapiens) (UniProt P16066). The test is described as follows: Natriuretic polypeptide receptor (hNpr1) antagonism - Pilot screen (AID 1347049; calls by dose curve;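 note: agonist-evoked cGMP luminescence read 20 min after hNppA addition; series mostly up to about 58 µM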). The method in brief:
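cGMP-sensor HEK293/hNpr1 cells, 1500/well, plated overnight at 37C. 2% GloSensor reagent, 2 h RT. Compound (23 nL pin transfer) 30 min RT, baseline luminescence pre-read. 0.1 nM hNppA, 20 min RT, post-read.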

The nature of test [4]: NS1 protein of Zika virus - qHTS assay to identify small molecule inhibitors in human HEK 293 cells (AID 1347053). Note: series mostly up to about 46 µM; nearly all actives have a fitted effect of over 55% in size. The method in brief:
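TR-FRET signal from two anti-ZIKV NS1 antibodies quantified NS1 in HEK 293 cells 24 h after MR766 infection at MOI = 0.5; compounds were added 1 h before virus. Uninfected cells and infected cells defined the NS1 normalization range.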

The target of test [5] is T1, Tyrosine-protein phosphatase non-receptor type substrate 1 (Homo sapiens) + Leukocyte surface antigen CD47 (Homo sapiens) (UniProt P78324+Q08722). The test is described as follows: CD47-SIRPalpha protein protein interaction - LANCE assay qHTS validation (AID 1347057; active = well fitted curve in the direction sought with a large enough effect in the signal ratio, with a control signal flat, not every such curve was filed as active; the % refers to the signal ratio; note: series mostly up to about 38 µM). In a few lines: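 Inhibition of soluble CD47/SIRPalpha ectodomain association by titrated compounds, measured as 665/615 nm time-resolved FRET ratio after sequential 30 min room-temperature incubations.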
T1 sequence (P78324 whole entry, looked up, the tested form may be a part): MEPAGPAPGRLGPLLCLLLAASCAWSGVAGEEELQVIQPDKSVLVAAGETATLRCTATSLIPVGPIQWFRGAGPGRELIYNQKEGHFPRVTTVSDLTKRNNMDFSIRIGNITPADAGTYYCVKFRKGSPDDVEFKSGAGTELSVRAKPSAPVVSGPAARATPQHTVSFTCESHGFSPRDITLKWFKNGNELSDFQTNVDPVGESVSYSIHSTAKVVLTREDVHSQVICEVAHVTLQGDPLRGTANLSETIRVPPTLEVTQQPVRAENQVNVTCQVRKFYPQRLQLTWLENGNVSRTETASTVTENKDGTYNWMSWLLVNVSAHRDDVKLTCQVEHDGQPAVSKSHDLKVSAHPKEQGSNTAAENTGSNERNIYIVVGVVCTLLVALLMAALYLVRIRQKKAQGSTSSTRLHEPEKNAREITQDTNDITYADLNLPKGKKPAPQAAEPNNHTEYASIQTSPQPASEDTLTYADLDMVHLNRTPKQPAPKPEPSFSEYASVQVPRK
T1 sequence (Q08722 whole entry, looked up, the tested form may be a part): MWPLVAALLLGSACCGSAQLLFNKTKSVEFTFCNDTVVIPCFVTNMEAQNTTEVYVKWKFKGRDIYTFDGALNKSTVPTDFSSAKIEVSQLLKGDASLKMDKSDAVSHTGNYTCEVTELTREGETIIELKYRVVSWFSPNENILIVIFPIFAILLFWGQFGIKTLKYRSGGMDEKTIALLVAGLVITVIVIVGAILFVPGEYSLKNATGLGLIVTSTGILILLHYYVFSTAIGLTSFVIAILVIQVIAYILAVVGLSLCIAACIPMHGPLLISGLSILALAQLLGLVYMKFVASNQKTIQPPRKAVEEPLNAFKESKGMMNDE
On the technique in general: In TR-FRET formats the signal depends on donor and acceptor labels being close together.

The target in test [6] is T1, Tyrosine-protein phosphatase non-receptor type substrate 1 (Homo sapiens) + Leukocyte surface antigen CD47 (Homo sapiens). The test is described as follows: CD47-SIRPalpha protein protein interaction - Alpha assay qHTS validation (AID 1347059).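 Note: bead proximity luminescence from CD47 binding SIRPalpha after compound preincubation with SIRPalpha.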 The method in brief: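 SIRPalpha-biotin 25 nM + cpd, 30 min RT, dark; add CD47-His 12.5 nM, 30 min; add Ni-NTA/SAV beads 10 ug/mL, 30 min; AlphaScreen. Buffer PBS pH 7.4 + 0.05% IGEPAL CA-630. Non-biotinylated SIRPalpha as control inhibitor.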

Test [7] is described as follows: qHTS assay to identify small molecule inhibitors of chordoma cells - UCH-1 (AID 1259355). Note: nearly all actives have a fitted effect of over 55% in size. In a few lines: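 Screening used approved and investigational drugs in 15-point titration against 800 seeded cells per well. A fixed combination of auranofin with camptothecin, doxorubicin, rubitecan and topotecan followed compound addition, and growth was scored by CellTiter-Glo after 48hr.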

The nature of test [8]: qHTS assay to identify small molecule inhibitors of chordoma cells - UCH-2 (AID 1259356). Note: series mostly up to about 46 µM.
Test [9] in a line: P-glycoprotein substrates identified in KB-8-5-11 adenocarcinoma cell line, qHTS therapeutic library screen (AID 1346987). Note: series mostly up to about 44 µM; nearly all actives have a fitted effect of over 65% in size. The method in brief:
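Luminescence from CellTiter-Glo, read 5 min after addition, quantified survival of KB-8-5-11 (P-gp-overexpressing) cells exposed to compounds for 72 h. AC50 was derived from concentration-response curves.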

For test [10], the target named is T1, Tyrosine-protein phosphatase non-receptor type substrate 1 (Homo sapiens) + Leukocyte surface antigen CD47 (Homo sapiens). As to the kind of experiment: CD47-SIRPalpha protein protein interaction - HTRF assay qHTS validation (AID 1347058; active = well fitted curve in the direction sought with a large enough effect in the signal ratio, not every such curve was filed as active; the % refers to the signal ratio; note: series mostly up to about 38 µM). The method in brief: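 Soluble extracellular domains (6His-CD47, Avi-tag-biotinylated SIRPalpha) in PBS pH 7.4 with 0.05% IGEPAL CA-630. Compounds were preincubated 30 min at RT with CD47 and anti-His-Eu, then SIRPalpha and SAV-XL665 were added. TR-FRET 665/615 ratio.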

Test [11] addresses Parathyroid hormone/parathyroid hormone-related peptide receptor (Homo sapiens) (UniProt Q03431). The test is described as follows: qHTS for PTHR1 Agonists: Optimization Screen against the NCGC LOPAC library (AID 1347079).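 Note: GloSensor cAMP luminescence in HEK-293 GP2 cells expressing human PTHR1 with IBMX.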 The method in brief:
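HEK-293 GP2 cells, PTHR1 + GloSensor cAMP; 3000 cells/well, o/n. Luciferin + IBMX 0.5mM each (stock), 1 hr 37C. Cpd titration, 1 hr 37C. Lum after 15 min RT. Ctrl M-PTH(1-15) top 10uM.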

Test [12] in a line: qHTS of pediatric cancer cell lines to identify multiple opportunities for drug repurposing: Primary screen for TC32 cells (AID 1347089). Note: nearly all actives have a fitted effect of over 60% in size. The method in brief: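 A viability screen of TC32 cells was run over 48 h, with primary MIPE doses spanning 0.78 nM–46 µM and NPC doses 0.59 nM–46 µM. ATP luminescence (CellTiter-Glo) served as the read-out.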
Test [13] in a line: qHTS of pediatric cancer cell lines to identify multiple opportunities for drug repurposing: Primary screen for DAOY cells (AID 1347090). Note: series mostly up to about 46 µM; nearly all actives have a fitted effect of over 55% in size. In a few lines:
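Viability measured as metabolically active cells via CellTiter-Glo luminescence following 48 hours of compound exposure, 11-point dilutions in confirmatory testing. 500-1,000 cells/well plated 5 hours before dosing; controls were DMSO and 2.3 µM bortezomib.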

The nature of test [14]: Identifying Small Molecule Inhibitors of Pancreatic Cancer Stem Cells (SN12C, Adherent) (AID 1259358).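 Note: potency is the fitted concentration of half-maximal effect; cell survival measured after 48 h of compound exposure.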 The method in brief: (§1)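 Endpoint: ATP-based luminescence, 48 h drug exposure. Bortezomib at 9.2 uM final as full-kill control; DMSO vehicle as negative control; activity normalized between vehicle and cell-free wells.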
Test [15] is described as follows: Identifying Small Molecule Inhibitors of Pancreatic Cancer Stem Cells (Panc1, Spheroid) (AID 1259359).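 Note: potency is the fitted concentration of half-maximal effect; compound exposure lasted 48 h before reading.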 To be noted: Panc1 spheroid cancer stem cell viability. In a few lines: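 After a 4 h attachment period, compounds were pinned into wells and cultures held 48 h under standard incubator conditions. Viability was then measured as CellTiter-Glo luminescence following 10 min at room temperature.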

The nature of test [16]: Identifying Small Molecule Inhibitors of Pancreatic Cancer Stem Cells (Panc1, Adherent) (AID 1259362). Note: potency is the fitted concentration of half-maximal effect. To be noted: viability. In a few lines:
as §1

In test [17] the target is Atrial natriuretic peptide receptor 2 (Homo sapiens) (UniProt P20594). The test is described as follows: Natriuretic polypeptide receptor (hNpr2) antagonism - Pilot subtype selectivity assay (AID 1347050; calls by dose curve). The method in brief: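 Luminescence from a genetically encoded cGMP luciferase biosensor in hNpr2-expressing HEK293 cells is read before and 20 min after adding 1 nM hNppC. Test compounds, in interplate 1:5 titrations, are added 30-50 min ahead of the agonist.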
Sequence of Atrial natriuretic peptide receptor 2 (Homo sapiens) (P20594 whole entry, looked up): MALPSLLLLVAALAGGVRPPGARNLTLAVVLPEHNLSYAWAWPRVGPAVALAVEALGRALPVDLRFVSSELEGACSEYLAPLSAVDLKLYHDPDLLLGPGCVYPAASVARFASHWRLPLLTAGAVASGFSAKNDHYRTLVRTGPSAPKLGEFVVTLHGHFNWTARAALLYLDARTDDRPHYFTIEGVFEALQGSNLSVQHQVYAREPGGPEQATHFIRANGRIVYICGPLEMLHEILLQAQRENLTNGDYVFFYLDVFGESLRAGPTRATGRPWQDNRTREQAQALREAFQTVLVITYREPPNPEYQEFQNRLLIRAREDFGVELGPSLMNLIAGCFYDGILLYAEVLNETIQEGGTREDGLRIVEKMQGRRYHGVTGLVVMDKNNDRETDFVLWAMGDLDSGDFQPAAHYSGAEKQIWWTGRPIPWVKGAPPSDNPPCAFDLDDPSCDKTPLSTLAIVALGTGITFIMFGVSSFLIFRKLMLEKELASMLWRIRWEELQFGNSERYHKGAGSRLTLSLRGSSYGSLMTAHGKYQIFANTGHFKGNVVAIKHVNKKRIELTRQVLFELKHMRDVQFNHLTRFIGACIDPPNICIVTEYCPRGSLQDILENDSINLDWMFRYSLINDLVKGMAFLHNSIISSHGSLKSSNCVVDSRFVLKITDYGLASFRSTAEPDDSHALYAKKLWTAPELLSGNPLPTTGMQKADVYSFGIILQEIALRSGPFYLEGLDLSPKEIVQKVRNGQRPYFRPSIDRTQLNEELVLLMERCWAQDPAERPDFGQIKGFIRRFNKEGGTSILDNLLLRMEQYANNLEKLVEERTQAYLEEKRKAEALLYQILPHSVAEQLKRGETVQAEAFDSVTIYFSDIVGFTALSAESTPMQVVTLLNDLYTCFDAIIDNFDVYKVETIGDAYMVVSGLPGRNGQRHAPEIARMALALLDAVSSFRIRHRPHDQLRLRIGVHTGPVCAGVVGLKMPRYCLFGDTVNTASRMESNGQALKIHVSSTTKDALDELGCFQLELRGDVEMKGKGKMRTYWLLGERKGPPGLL

Sequence of Atrial natriuretic peptide receptor 1 (Homo sapiens) (P16066 whole entry, looked up): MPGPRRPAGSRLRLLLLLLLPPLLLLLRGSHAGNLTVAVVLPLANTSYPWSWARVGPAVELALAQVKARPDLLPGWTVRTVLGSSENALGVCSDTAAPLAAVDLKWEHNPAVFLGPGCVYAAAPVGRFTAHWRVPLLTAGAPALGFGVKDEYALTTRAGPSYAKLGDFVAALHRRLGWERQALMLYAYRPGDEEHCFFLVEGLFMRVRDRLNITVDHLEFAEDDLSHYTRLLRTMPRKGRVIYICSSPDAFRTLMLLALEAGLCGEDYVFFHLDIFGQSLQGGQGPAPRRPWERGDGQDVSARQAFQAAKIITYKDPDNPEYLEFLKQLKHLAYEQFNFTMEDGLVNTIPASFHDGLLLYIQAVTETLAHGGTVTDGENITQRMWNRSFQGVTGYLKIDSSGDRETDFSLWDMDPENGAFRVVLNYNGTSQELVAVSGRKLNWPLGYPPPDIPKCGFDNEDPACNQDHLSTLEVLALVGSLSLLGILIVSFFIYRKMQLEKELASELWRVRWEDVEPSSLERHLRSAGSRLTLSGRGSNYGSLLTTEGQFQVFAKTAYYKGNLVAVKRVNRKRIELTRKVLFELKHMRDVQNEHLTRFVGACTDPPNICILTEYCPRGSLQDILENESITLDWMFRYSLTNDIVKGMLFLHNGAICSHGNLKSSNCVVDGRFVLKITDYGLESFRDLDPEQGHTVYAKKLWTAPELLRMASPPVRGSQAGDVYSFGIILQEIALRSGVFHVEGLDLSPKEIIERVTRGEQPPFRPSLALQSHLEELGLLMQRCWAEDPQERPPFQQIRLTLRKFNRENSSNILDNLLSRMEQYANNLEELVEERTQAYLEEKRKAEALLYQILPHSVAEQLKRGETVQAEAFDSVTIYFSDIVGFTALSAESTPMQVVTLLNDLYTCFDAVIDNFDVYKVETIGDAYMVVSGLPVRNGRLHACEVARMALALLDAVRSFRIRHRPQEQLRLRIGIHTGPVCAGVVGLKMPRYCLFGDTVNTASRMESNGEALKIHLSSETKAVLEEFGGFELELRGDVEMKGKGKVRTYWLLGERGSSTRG
Sequence of Parathyroid hormone/parathyroid hormone-related peptide receptor (Homo sapiens) (Q03431 whole entry, looked up): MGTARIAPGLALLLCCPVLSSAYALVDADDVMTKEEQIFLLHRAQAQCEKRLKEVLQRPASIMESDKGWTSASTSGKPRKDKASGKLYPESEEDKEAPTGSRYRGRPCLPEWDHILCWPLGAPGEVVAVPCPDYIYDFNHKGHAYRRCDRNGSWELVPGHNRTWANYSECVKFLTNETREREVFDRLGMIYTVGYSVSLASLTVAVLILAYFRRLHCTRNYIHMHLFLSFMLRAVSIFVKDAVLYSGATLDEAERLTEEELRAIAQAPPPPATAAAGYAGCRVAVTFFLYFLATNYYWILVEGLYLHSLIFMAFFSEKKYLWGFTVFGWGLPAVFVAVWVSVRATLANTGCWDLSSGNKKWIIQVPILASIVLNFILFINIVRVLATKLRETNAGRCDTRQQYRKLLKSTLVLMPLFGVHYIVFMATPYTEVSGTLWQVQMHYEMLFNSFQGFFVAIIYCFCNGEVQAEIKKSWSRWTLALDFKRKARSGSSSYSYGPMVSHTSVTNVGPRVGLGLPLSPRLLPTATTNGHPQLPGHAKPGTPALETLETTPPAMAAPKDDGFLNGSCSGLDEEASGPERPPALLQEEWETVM

`O=S(=O)(c1cccc2c(I)cccc12)N1CCCNCC1`: the Potency result in test [1], in [2], in [3], in test [4], in test [5] and in test [6] was “inactive” each time.

As to `CO/N=C(\C(=O)N[C@@H]1C(=O)N2C(C(=O)O)=C(COC(C)=O)CS[C@H]12)c1csc(N)n1` (stereo in doubt), the Potency result in test [1], in [7], in test [8] and in test [9] was “inactive” each time.

As to `NS(=O)(=O)C#Cc1ccccc1`, the Potency result in test [1], in [2], in test [5], in test [6] and in test [11] was “inactive” throughout. Besides, the result in test [10] was inactive.

Regarding `O=[N+]([O-])c1ccc(CNc2nc(NCc3cccc(C(F)(F)F)c3)nc3nc[nH]c23)cc1`, the Potency entry in test [1], in test [9], in [4], in test [5] and in [6] was “inactive” throughout. For the same molecule, the result in test [10] was inactive.

`Clc1ccccc1-c1nc(-c2ccncc2)no1`: the Potency result in test [1], in test [7], in [8], in [4], in [12] and in test [13] was “inactive” in each case.

Consider `C=CCc1cccc(/C=N/NC(=O)CN2CCN(Cc3ccccc3)CC2)c1O`, for which, in test [1], the Potency result is “inactive”. Further, the Potency was 10.5 µM (active) in test [14], 26.4 µM (active) in [15] and 4.18 µM (active) in test [16].

Consider `CCCCCCCCCCCCCCCCCC(=O)OC(CC(=O)O)C[N+](C)(C)C` (configuration not stated), for which the Potency result in test [1], in test [2], in test [17], in test [5] and in [6] was “inactive” in each case. The result in [10] was inactive.

Regarding `O=C(c1ccc(Cl)cc1)N1CCN(c2ccc([N+](=O)[O-])c3ncccc23)CC1`, the Potency result in [1], in test [2], in test [4], in [5], in test [6] and in test [11] was “inactive” in each case.

With `NC(=O)C(c1ccccc1)(c1ccccc1)[C@@H]1CCN(CCc2ccc3c(c2)CCO3)C1`, the Potency result in [1], in test [7], in [8], in test [4] and in [12] was “inactive” in each case.

Turning to `CCOC(=O)C1=C(C)NC(C)=C(C(=O)OCC)C1c1c(F)c(F)c(F)c(F)c1F`, the Potency result in [1], in test [2], in test [4], in test [5], in [6] and in test [11] was “inactive” throughout. The result in [10] was inactive.

`CCCCCCCCCCCCCCCCCC(=O)O`: the Potency entry in [1], in test [7], in test [8], in test [9], in test [4] and in [12] was “inactive” in each case. In addition, the Potency result in test [13] is “inactive”.

`NC[C@H]1O[C@@H](n2cnc3c(N)ncnc32)[C@H](O)[C@@H]1O`: the Potency result in test [1], in test [2], in test [3], in test [4], in test [5] and in test [6] was “inactive” in each case. In addition, in test [11], the Potency result is “inactive”. Besides, in test [10], the outcome was inactive.

On to `O=C(Nc1ccc(C(=O)O)c(O)c1)c1ccccc1`, for which the Potency result in test [1], in test [7], in [8], in test [9], in test [4] and in test [12] was “inactive” each time. The Potency result in test [13] is “inactive”.

Regarding `C#C[C@]1(O)CC[C@H]2[C@@H]3CCC4=Cc5oncc5CC4(C)[C@H]3CCC21C` (some centres not stated), the Potency entry in [1], in [2], in test [4] and in [11] was “inactive” throughout.

For the molecule `O=C(c1cc(O)c(O)c([N+](=O)[O-])c1)c1ccccc1F`, the Potency result in test [1], in test [2], in test [17], in test [4], in [5] and in test [6] was “inactive” in each case. In addition, in [11], the Potency result was “inactive”.

With `Fc1cccc(/C=N/N=C/c2cccc(F)c2)c1`, the Potency entry in test [1], in test [2], in [3], in [4], in test [5] and in test [6] was “inactive” throughout. In addition, in test [11], the Potency entry was “inactive”. Further, the outcome in test [10] was inactive.

The values above are taken from PubChem BioAssay (NCATS).
